From PubChem BioAssay come the findings set out here.

Experiment [1] deals with PRMT1 (protein arginine N-methyltransferase 1). In words: PRMT1 binders on small-molecule microarrays, primary screen, biochemical, small-molecule microarray, 635 nm fluorescence (AID 1088).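 Further: binding of Prmt1 protein to compounds spotted on small-molecule microarray slides.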 The following applies: small-molecule microarray binding, higher = more signal.
Experiment [2] is described as follows: yeast growth modulation, basal conditions, primary screen, YJM789 clinical isolate, OD600, 24 h (AID 1089).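 Further: growth of clinical yeast isolate S. cerevisiae YJM 789 seeded 1000 cells per well; test concentration not given here.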 The following applies: S. cerevisiae YJM789 growth, higher = more signal, called active from +8 up or from −8 down.
Experiment [3] is described as follows: fission yeast growth modulation, primary screen, strain 972, OD600, 24 h, no modulator (AID 1090).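 Further: basal condition with compound alone and no growth modifier present; test concentration not given here.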 Particulars: S. pombe 972 growth, higher = more signal, called active from +8 up or from −8 down.
The nature of experiment [4]: S. cerevisiae growth modulation with rapamycin, primary screen, strain BY4716, OD600, 96 h (AID 1091). Further: test concentration not given here. Particulars: higher = more signal, called active from +8 up or from −8 down.
Experiment [5] concerns the target Torsin-1A-interacting protein 2 (Homo sapiens) (UniProt Q8NFQ8). In words: LULL1 binders on small-molecule microarray, primary screen, cell lysate, human LULL1 lysate, 635/667 nm fluorescence (AID 1092).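 Further: probe is lysate of COS7 cells overexpressing human LULL1; score merges per-feature 667 nm fluorescence with signal-to-noise.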 The following applies: hLULL1 lysate binding, 635 nm fluorescence, higher = more signal.
Experiment [6] in a line: E. coli growth modulation, two-sided OD650, primary screen, E. coli filamentation project, strain DRC41, 24 h (AID 1093).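 Further: MC1000 strain lacking acrAB efflux and sulA so SOS filamentation is blocked; test concentration not given here.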 Particulars: OD650, 24 h, higher = more signal, called active from +8 up or from −8 down.
Experiment [7] is described as follows: small-molecule microarray binders of probe aLefty2, primary screen, biochemical, biotinylated probe, 635/667 nm fluorescence (AID 1094).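 Further: score merges spot fluorescence near 667 nm with spot signal-to-noise ratio.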 The following applies: higher = more signal.
In experiment [8] the test system is Noggin (protein binding on small-molecule microarray). As to the kind of experiment: Noggin binders on small-molecule microarray, primary screen, biochemical, 635/667 nm fluorescence (AID 1095).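 Further: score merges 667 nm feature fluorescence with signal to noise over triplicate slides.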 Particulars: 635 nm fluorescence, higher = more signal.
In experiment [9] the target is Neurogenic locus notch homolog protein 3 (Homo sapiens) (UniProt Q9UM47). As to the kind of experiment: NOTCH3 binders on small-molecule microarray, primary screen, biochemical, 635/667 nm fluorescence (AID 1096). The following applies: NOTCH3 binding, 635 nm fluorescence, higher = more signal.
Neurogenic locus notch homolog protein 3 (Homo sapiens), sequence (Q9UM47 whole entry, looked up): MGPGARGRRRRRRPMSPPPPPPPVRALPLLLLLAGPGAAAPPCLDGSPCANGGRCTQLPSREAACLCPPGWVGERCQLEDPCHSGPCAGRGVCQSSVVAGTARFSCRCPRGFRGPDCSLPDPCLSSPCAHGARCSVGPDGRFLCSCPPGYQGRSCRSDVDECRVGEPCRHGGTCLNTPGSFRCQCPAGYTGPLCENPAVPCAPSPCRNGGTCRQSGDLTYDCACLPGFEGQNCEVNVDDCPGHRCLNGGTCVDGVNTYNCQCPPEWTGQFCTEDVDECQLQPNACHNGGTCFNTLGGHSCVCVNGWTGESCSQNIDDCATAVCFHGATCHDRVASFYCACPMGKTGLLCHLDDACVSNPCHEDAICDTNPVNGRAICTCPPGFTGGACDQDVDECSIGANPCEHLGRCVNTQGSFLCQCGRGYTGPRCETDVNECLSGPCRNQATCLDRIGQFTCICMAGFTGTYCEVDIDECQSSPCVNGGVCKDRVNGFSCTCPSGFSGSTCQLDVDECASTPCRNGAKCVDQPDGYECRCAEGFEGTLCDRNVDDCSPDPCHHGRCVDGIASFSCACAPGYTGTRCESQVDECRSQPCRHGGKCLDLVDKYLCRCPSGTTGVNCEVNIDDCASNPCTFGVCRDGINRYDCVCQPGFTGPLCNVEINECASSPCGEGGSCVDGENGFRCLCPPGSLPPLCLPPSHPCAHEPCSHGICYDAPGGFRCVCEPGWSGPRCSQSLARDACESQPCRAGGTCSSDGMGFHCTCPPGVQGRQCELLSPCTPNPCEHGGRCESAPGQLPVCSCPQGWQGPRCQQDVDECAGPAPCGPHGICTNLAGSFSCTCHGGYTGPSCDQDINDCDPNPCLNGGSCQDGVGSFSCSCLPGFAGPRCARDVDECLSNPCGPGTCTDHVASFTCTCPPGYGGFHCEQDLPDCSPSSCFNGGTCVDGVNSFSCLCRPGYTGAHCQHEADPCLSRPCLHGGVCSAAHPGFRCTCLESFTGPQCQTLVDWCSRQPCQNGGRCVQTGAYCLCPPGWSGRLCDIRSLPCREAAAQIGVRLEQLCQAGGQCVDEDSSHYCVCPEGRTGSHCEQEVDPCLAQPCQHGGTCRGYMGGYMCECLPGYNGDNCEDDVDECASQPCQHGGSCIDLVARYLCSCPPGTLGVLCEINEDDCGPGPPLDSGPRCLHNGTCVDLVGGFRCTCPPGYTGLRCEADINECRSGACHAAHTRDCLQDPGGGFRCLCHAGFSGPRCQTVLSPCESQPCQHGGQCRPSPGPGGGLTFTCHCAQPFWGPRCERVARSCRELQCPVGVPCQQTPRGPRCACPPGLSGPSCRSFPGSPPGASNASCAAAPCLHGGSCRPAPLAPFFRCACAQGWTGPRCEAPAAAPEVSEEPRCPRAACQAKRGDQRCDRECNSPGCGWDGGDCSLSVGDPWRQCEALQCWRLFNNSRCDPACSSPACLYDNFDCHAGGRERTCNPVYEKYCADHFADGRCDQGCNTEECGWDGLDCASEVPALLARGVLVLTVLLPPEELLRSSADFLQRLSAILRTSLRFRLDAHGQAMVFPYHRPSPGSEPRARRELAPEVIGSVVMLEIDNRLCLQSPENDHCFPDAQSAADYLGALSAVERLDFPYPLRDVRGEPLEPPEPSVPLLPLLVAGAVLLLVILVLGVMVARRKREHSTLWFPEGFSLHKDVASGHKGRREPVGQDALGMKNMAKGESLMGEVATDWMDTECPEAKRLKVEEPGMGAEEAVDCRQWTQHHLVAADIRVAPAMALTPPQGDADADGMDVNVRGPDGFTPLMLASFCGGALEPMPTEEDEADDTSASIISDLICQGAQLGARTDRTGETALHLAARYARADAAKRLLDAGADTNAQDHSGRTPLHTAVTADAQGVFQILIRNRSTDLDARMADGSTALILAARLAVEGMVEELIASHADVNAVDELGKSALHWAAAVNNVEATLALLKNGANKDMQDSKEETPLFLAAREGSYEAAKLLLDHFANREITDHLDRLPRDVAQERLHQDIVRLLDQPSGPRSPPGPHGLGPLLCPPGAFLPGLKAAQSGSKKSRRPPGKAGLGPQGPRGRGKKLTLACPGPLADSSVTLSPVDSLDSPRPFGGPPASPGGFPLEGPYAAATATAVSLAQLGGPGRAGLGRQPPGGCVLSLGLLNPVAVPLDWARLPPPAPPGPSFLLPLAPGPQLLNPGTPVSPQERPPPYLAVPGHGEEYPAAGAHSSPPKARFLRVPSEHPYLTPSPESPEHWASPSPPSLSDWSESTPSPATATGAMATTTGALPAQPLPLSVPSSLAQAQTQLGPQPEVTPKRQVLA
The nature of experiment [10]: small-molecule microarray binders of probe aEGFR, primary screen, biochemical, biotinylated probe, 635/667 nm fluorescence (AID 1097).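 Further: probe is a biotinylated anti-EGFR antibody binding compounds printed on slides; score combines fluorescence near 667 nm and signal to noise of each spot.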 The following applies: higher = more signal.

Active and inactive are the calls of the source.

Torsin-1A-interacting protein 2 (Homo sapiens), sequence (Q8NFQ8 whole entry, looked up): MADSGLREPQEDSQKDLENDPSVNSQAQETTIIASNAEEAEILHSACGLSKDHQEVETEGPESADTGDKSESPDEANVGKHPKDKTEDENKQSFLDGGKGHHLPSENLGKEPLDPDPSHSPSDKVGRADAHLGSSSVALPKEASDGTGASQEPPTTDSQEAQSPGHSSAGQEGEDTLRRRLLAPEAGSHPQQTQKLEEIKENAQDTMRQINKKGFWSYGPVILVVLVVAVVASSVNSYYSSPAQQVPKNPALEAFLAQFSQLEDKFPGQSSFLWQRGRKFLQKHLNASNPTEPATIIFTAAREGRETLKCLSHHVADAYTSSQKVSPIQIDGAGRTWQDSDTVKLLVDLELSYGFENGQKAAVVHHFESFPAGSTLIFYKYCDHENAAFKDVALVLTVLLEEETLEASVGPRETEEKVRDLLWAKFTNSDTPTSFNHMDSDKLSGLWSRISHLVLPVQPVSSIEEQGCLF

As for `C[C@]1(C(=O)NCCN2CCOCC2)c2ccccc2C(=O)N(Cc2cc(F)cc(C(F)(F)F)c2)[C@H]1c1ccc(CO)cc1`, the composite z-score in [1] is 1.49; in experiment [5], 3.36; in experiment [7], -0.0511; in [8], 0.463; in experiment [9] it was 0.572; in experiment [10], -0.142. The z-score in experiment [2] was 0.006 (inactive); in [3] it was 0.487 (inactive); in experiment [4], -0.837 (inactive); in [6], 1.47 (inactive).
Consider `COCCOC(=O)N1C(=O)[C@@]2(c3cc(C#CCNC(N)=O)ccc31)[C@H](c1ccc(O)cc1)N1[C@H](c3ccccc3)[C@H](c3ccccc3)OC(=O)[C@H]1[C@@H]2C(=O)N1CCN(c2ncccn2)CC1`, for which the composite z-score in [1] worked out at 1.42; in experiment [5] it was 3; in experiment [7], 0.24; in [8], 0.96; in [9], 1.15; in experiment [10], 0.187. For the same molecule, the z-score is 1.74 (inactive) in [2], 1.94 (inactive) in experiment [3], 4.35 (inactive) in experiment [4] and -0.561 (inactive) in experiment [6].
On to `CC(C)CNC(=O)[C@@H]1c2ccccc2C(=O)N(C2CCCCC2)[C@H]1c1ccc(CO)cc1`, for which the composite z-score in [1] is 0.933; in experiment [5] it was 3.03; in experiment [7] it was -0.137; in [8], -0.369; in experiment [9] it was -0.358; in experiment [10], -0.218. The z-score in experiment [2] is -0.417 (inactive); in experiment [3], -0.641 (inactive); in experiment [4] it was -0.812 (inactive); in experiment [6], 3.31 (inactive).
Regarding `CC(C)C[C@@H]1NC(=O)[C@H]2C[C@@H](C(=O)NCCCCCN)[C@@H](c3cccc(OCCO)c3)N2C1=O`, the composite z-score in experiment [1] was 0.808; in experiment [5] it was 0.872; in experiment [7], 0.13; in experiment [8], -0.993; in experiment [9] it was 0.135; in [10], -0.14. In addition, the z-score in experiment [2] was -3.54 (inactive); in experiment [3] it was -0.726 (inactive); in experiment [4], -1.04 (inactive); in experiment [6], 0.545 (inactive).
Take `Cc1ccc(S[C@]2(C(=O)NCC(C)C)CC(=O)N(C3Cc4ccccc4C3)[C@@H]2c2ccc(CO)cc2I)cc1`: the composite z-score in [1] is -0.409; in experiment [5], 0.724; in experiment [7], 0.0349; in experiment [8], -1.45; in [9], -0.933; in experiment [10], -0.294. The z-score in experiment [2] was -0.766 (inactive); in [3] it was -1.49 (inactive); in [4] it was 1.51 (inactive); in experiment [6], -0.0979 (inactive).
`CCCCCN1CC=CC23O[C@@H]4/C=C\CCC(C)OC(=O)C4[C@H]2C(=O)N(CCCCCCO)[C@@H]3C1=O` (stereo not given in full): the composite z-score is 0.523 in experiment [1]; 1.79 in experiment [5]; -0.119 in experiment [7]; 0.296 in [8]; 0.109 in [9]; -0.126 in [10]. Moreover, the z-score in [2] was 0.735 (inactive); in [3], 0.157 (inactive); in [4], -0.635 (inactive); in experiment [6], 1.24 (inactive).
Consider `CCOC(=O)C[C@H]1[C@H](OC(=O)c2ccc(-c3ccccc3)cc2)[C@@H](NC(=O)Cc2ccc(OC)cc2)c2cc(OCCCO)ccc2N1C(=O)Cc1ccc(OC)cc1`, for which the composite z-score was 0.287 in [1]; 1.55 in [5]; -0.0769 in [7]; -0.542 in [8]; -0.0636 in [9]; -0.094 in experiment [10]. Also, the z-score in experiment [2] was 1.09 (inactive); in experiment [3], -0.231 (inactive); in [4], 1.63 (inactive); in [6] it was 1.3 (inactive).
For `O=C1O[C@H](c2ccccc2)[C@H](c2ccccc2)N2[C@H]1[C@@H](C(=O)Nc1nc3ccccc3s1)[C@]1(C(=O)Nc3ccc(C#CC4=CCCCC4)cc31)[C@H]2c1ccc(O)cc1`, the composite z-score is 1.55 in experiment [1]; 2.88 in experiment [5]; -0.12 in experiment [7]; 1.1 in experiment [8]; 1.06 in experiment [9]; -0.0679 in experiment [10]. In addition, the z-score in [2] was 0.556 (inactive); in experiment [3] it was 0.589 (inactive); in experiment [4], 0.401 (inactive); in experiment [6], 1.97 (inactive).
For the molecule `NC(=O)N1C(=O)C2C(C1=O)C1C=C(CCCO)C2C(C2CC2)N1Cc1cccc(OC(F)(F)F)c1` (stereo not given), the composite z-score in experiment [1] is 0.639; in experiment [5] it was 2.63; in experiment [7] it was -0.249; in [8], -0.0319; in experiment [9], -0.538; in [10], -0.184. Moreover, the z-score is -0.897 (inactive) in [2], -0.497 (inactive) in experiment [3], -1.47 (inactive) in experiment [4] and -0.284 (inactive) in [6].
As for `CC(C)(C)OC(=O)CC[C@]12N=C(c3ccc(OCCCO)cc3)O[C@H]1c1ccccc1N(Cc1ccccc1)C2=O`, the composite z-score is 1.54 in experiment [1]; 2.72 in [5]; 0.12 in experiment [7]; 0.938 in experiment [8]; 0.967 in experiment [9]; -0.128 in [10]. In addition, the z-score in experiment [2] was 0.429 (inactive); in [3], -1.1 (inactive); in experiment [4], 5.79 (inactive); in experiment [6], 0.911 (inactive).
Regarding `Cc1nc2cc(Br)ccc2c(=O)n1Cc1cccc(O)c1`, the composite z-score is 1.57 in experiment [1]; 1.16 in [5]; -0.0607 in experiment [7]; 1.33 in [8]; -0.108 in experiment [9]; -0.0474 in [10]. The z-score is 0.104 (inactive) in experiment [2], -1.84 (inactive) in experiment [3], -0.973 (inactive) in experiment [4] and 1.22 (inactive) in experiment [6].
Consider `COc1cc(NN2C(C(O)C3CCCCC3)C=CC3C(=O)N(c4ccccc4)C(=O)C32)cc(OC)c1OC` (stereo not given), for which the composite z-score was 0.955 in experiment [1]; 3.25 in experiment [5]; 0.167 in experiment [7]; -0.273 in experiment [8]; 1.07 in experiment [9]; -0.0068 in experiment [10]. Further, the z-score in experiment [2] was 0.93 (inactive); in experiment [3] it was 1.06 (inactive); in [4], 0.408 (inactive); in experiment [6] it was -1.24 (inactive).
As for `C=CCNC(=O)[C@H]1[C@@H]2C(=O)O[C@@H](c3ccccc3)[C@@H](c3ccccc3)N2[C@@H](c2ccc(OCCO)cc2)[C@]12C(=O)N(C(=O)OCCOC)c1ccc(C#Cc3ccc(OC)cc3)cc12`, the composite z-score in [1] is 1.41; in experiment [5], 2.47; in experiment [7], -0.0154; in experiment [8], 1.04; in experiment [9], 1.09; in experiment [10] it was -0.0164. Further, the z-score in experiment [2] was 1.2 (inactive); in experiment [3] it was 0.927 (inactive); in experiment [4] it was 6.91 (inactive); in experiment [6], 2.63 (inactive).
Take `CCOC(=O)C[C@H]1[C@H](OC(=O)c2ccccc2-c2ccccc2)[C@@H](NC(=O)c2ccccc2)c2cc(OCCCO)ccc2N1C(=O)c1ccccc1`: the composite z-score in [1] is 0.0302; in experiment [5], 1.22; in experiment [7] it was -0.214; in experiment [8], 0.169; in experiment [9], 0.243; in experiment [10], -0.0726. The z-score is -0.0764 (inactive) in experiment [2], 0.587 (inactive) in experiment [3], 1.58 (inactive) in experiment [4] and -1.11 (inactive) in [6].
For `CC1CC/C=C\[C@H]2OC34C=CCN(CCN5CCOCC5)C(=O)[C@H]3N(C(C)CO)C(=O)[C@@H]4C2C(=O)O1` (stereo not given in full), the composite z-score is 0.564 in experiment [1]; 3.36 in [5]; -0.161 in [7]; 0.223 in experiment [8]; 0.21 in experiment [9]; -0.156 in experiment [10]. The z-score is 0.194 (inactive) in experiment [2], -0.365 (inactive) in experiment [3], 0.0614 (inactive) in experiment [4] and -0.476 (inactive) in experiment [6].
